Inconclusive results are not listed. The source made the active and inactive calls. The call rests on the fitted dose curve; in most records, active means well fitted cell-killing curve with a large enough effect in the repeat runs; inconclusive means weak or mixed curves, or effect the other way; inactive means no such curve, though single readings can be large or run the other way.
On the % scale 0 is the no-effect control and ±100 the full control effect.

A short description of the experiment: qHTS assay to identify small molecule antagonists of the peroxisome proliferator-activated receptor gamma (PPARg) signaling pathway - cell viability counter screen (AID 743194). Further: nearly all actives have a fitted effect of over 55% in size. To be noted: PPARg-bla HEK293H viability, CellTiter-Glo luminescence, 17 h, co-treated with 50 nM rosiglitazone; series mostly up to 62.6 µM; activity change, negative = cytotoxicity: at the top concentration. The source says:
U.S. Tox21 Program National Center for Advancing Translational Sciences [NCATS] NIH Chemical Genomics Center [NCGC] U.S. Environmental Protection Agency [EPA] National Institutes of Environmental Health Sciences [NIEHS] National Toxicology Program [NTP] U.S. Food and Drug Administration [FDA] Tox21 Assay Overview: The peroxisome proliferator-activated receptors (PPARs) are lipid-activated transcription factors of the nuclear receptor superfamily with three distinct subtypes namely PPAR alpha, PPAR delta (also called PPAR beta) and PPAR gamma (PPARg). All these subtypes heterodimerize with Retinoid X receptor (RXR) and these heterodimers regulate transcription of various genes. PPAR-gamma receptor (glitazone receptor) is involved in the regulation of glucose and lipid metabolism. To identify the compounds that activate PPAR-gamma signaling, GeneBLAzer PPAR gamma UAS-bla HEK293H cell line (Invitrogen, Carlsbad, CA, USA) containing a beta-lactamase reporter gene under the control of an Upstream Activator Sequence (UAS) was used to screen the Tox21 compound library. The cytotoxicity of the Tox21 compound library against the PPARg-bla cell line was tested in parallel by measuring the cell viability using CellTiter-Glo assay in the same wells.
Tox21 Assay Protocol Summary: PPARg-bla cells were dispensed at 3000 cells/5uL/well in 1536-well black wall/clear bottom plates using a Multidrop Combi (Thermo Fisher Scientific, Waltham, MA) dispenser. After the assay plates were incubated at 37 C and 5% CO2 for 5 h, 23 nL of compounds dissolved in DMSO, positive controls or DMSO only was transferred to the assay plate by a Pintool station (Kalypsys, San Diego, CA), followed by addition of 1ul Rosiglitazone (50 nM, final concentration in the wells). The assay plates were incubated at 37 C for 17 h, and then 1 uL of LiveBLAzerTM B/G FRET substrate was added using a Bioraptr Flying Reagent Dispenser (FRD) workstation (Beckman Coulter, Indianapolis, IN, USA). The assay plates were incubated at room temperature for 1 h and fluorescence intensity was measured by an Envision plate reader (PerkinElmer, Shelton, CT). For cell viability readout that measures cytotoxicity, 4 ul/well of CellTiter-Glo reagent was added into the assay plates using a Flying Reagent Dispenser. After 30 min incubation at room temperature, the luminescence intensity in the plates was measured using a ViewLux plate reader (PerkinElmer).
`COCCOCCOCCOCCOC`: the “activity change, negative = cytotoxicity” value was 6.79% (inactive).
For the molecule `CC(=O)/C=C/C1C(C)=CCCC1(C)C` (stereo not given), the “activity change, negative = cytotoxicity” value was -9.37% (inactive).
The result for `CCN(CC)CCOC(=O)C1(c2ccccc2)CCCC1` reads 0.764% (inactive); that for `CCOC(=O)C1=C(C)NC(C)=C(C(=O)OC)C1c1cccc([N+](=O)[O-])c1` (stereo not given), 17.7% (inactive); that for `O=S1(=O)N=C(O)c2ccccc21`, 0.794% (inactive).
Then `Oc1ccc(Sc2ccc(O)cc2)cc1`, with -22% (inactive).
Then `O=C(CC(=O)c1ccccc1)c1ccccc1`, with 9.17% [at 81.1 µM] (inactive).
As to `C=CCCCCCC`, the “activity change, negative = cytotoxicity” value was 6.06% (inactive).
Then `N#Cc1cc2ccccc2c2ccccc12`, with -23.5% [at 81.1 µM] (inactive); and `O=C(c1ccccc1)c1ccc2n1CCC2C(=O)O` (stereo not given), with 6.17% (inactive); and `CCOc1cc(OCC)c(C(=O)CCC(=O)O)cc1OCC`, with -1.1% (inactive).
Then `CC(C)CCCCCCOC(=O)c1ccc(C(=O)OCCCCCCC(C)C)c(C(=O)OCCCCCCC(C)C)c1`, with -16.1% (inactive).
With `CC(C(=O)O)c1ccc(-c2ccccc2)c(F)c1` (stereo not given), the “activity change, negative = cytotoxicity” value was 1.33% (inactive).
As for `CC(=O)c1ccc2c(c1)[C@H](NC(=O)c1ccc(F)cc1)[C@@H](O)C(C)(C)O2`, the “activity change, negative = cytotoxicity” value is 18.6% (inactive).
Then `CN1CCC[C@@H]1c1cccnc1`, with 7.55% (inactive).
The result for `CCc1nn(C2CCCCC2)c2cc(C3(C#N)CCC(C(=O)O)CC3)ccc12` (stereo not given) reads 3.47% (inactive); that for `CCCCC(CC)COCCCN` (stereo not given), -2.2% (inactive).
Then `CC1=CCC(C(C)C)C=C1` (stereo not given), with 1.5% (inactive); and `C=CC(C)(CCC=C(C)C)OC(=O)c1ccccc1` (stereo not given), with -21.1% (inactive).
With `CC(=O)Nc1ccc(/C=N/NC(N)=S)cc1`, the “activity change, negative = cytotoxicity” value is 0.672% (inactive).
Turning to `Nc1nc(N)c(-c2ccccc2)s1`, the “activity change, negative = cytotoxicity” value was -8.82% (inactive).
With `CCN(CC)CCc1nc(-c2ccccc2)no1`, the “activity change, negative = cytotoxicity” value was 3.83% (inactive).
Take `CCN(CC)CCNC(C(=O)OCCC(C)C)c1ccccc1` (stereo not given): the “activity change, negative = cytotoxicity” value was -4.4% (inactive).
Then `N#CCCNCCC#N`, with -15.9% [at 81.1 µM] (inactive).
The result for `O=C(O)[C@@H]1[C@H]2C[C@H]3c4[nH]c5ccccc5c4CCN3C[C@@H]2CC[C@@H]1O` reads 3.81% (inactive).
Then `ClC(Cl)(Cl)c1ccc(C(Cl)(Cl)Cl)cc1`, with -1.62% (inactive); and `COC(Cc1ccccc1)OC`, with 17.3% (inactive); and `CCOc1ccc(NC(=O)CC(C)=O)cc1`, with -6.21% (inactive).
On to `CCCCCCCCCC=O`, for which the “activity change, negative = cytotoxicity” value was 2.38% (inactive).
Then `CCCCCCc1ccc(N)cc1`, with 3.41% (inactive); and `Cn1sccc1=O`, with -1.52% (inactive); and `COC(=O)C(C)=O`, with -6.33% [at 81.1 µM] (inactive).
As to `CC(C)(C)c1cc(CO)cc(C(C)(C)C)c1O`, the “activity change, negative = cytotoxicity” value is 3.03% [at 81.1 µM] (inactive).
In the case of `O=C(O)Cc1sc(-c2ccccc2)nc1-c1ccc(Cl)cc1`, the “activity change, negative = cytotoxicity” value was -0.485% (inactive).
The result for `CCCCOC(=O)c1ccccc1C(=O)OCC(CC)CCCC` (stereo not given) reads 4.21% (inactive).
In the case of `Cc1cc(C)c(S(=O)(=O)O)cc1N=Nc1cc(S(=O)(=O)O)c2ccccc2c1O`, the “activity change, negative = cytotoxicity” value was 13.3% (inactive).
`NC(N)=N/N=C/c1c(Cl)cccc1Cl`: the “activity change, negative = cytotoxicity” value was -12% (inactive).
Then `C1=Cc2ccccc2C1`, with 5.17% (inactive).
Turning to `COc1ccc2[nH]c(S(=O)Cc3ncc(C)c(OC)c3C)nc2n1` (stereo not given), the “activity change, negative = cytotoxicity” value is 8.8% (inactive).
In the case of `CC1(C)CCC(C)(C)c2cc(NC(=O)c3ccc(C(=O)O)cc3)ccc21`, the “activity change, negative = cytotoxicity” value was -0.281% (inactive).

Source of the values: PubChem BioAssay (Tox21).
